In the library only some 2.6% were active in any assay of this set; here they are far more common.
MLLE-PAM2 inh – inhibitors of PABP1 MLLE–PAM2 peptide binding, primary screen, biochemical, fluorescence polarization, FITC-PAM2, GST-MLLE; hit rate 0.36% among 360,000; Polyadenylate-binding protein 1 (Homo sapiens), P11940; inhibition, % at 20 µM; in the data active = inhibition above about 35%, passing the limit was not always enough;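 note: plate controls were DMSO wells with GST-MLLE for no effect and wells lacking GST-MLLE protein for full effect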
PABP polyA inh – PABP poly(A) RNA binding inhibitors, primary screen, biochemical, fluorescence polarization, uHTS; Polyadenylate-binding protein 1 (Homo sapiens), P11940; calls only at 35 µM; hit rate 1% among 290,000;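 note: calls also rest on retests at 20 µM and on dose response follow-up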
eIF4H FP inh – human eIF4H binding inhibitors, primary screen, translation initiation inhibitor project, biochemical, uHTS, fluorescence polarization. eIF4H fluorescence polarization binding assay. inhibition, % at 35 µM. hit rate 0.94% among 290,000. AID 2012, 2009;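 note: calls also rest on retests at 20 µM and on dose response follow-up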
PHOSPHO1 inh – PubChem AID 1565. recombinant PHOSPHO1, absorbance phosphatase assay. inhibition, % at 13.3 µM. hit rate 1.1% among 290,000; in the data active = inhibition above about 60%
A3G deaminase – APOBEC3G DNA deaminase inhibitors, primary screen, biochemical, fluorescence, single-stranded DNA substrate, uHTS; DNA dC->dU-editing enzyme APOBEC-3G (Homo sapiens), Q9HC16; recombinant A3G, ssDNA deamination FAM/TAMRA fluorescence; inhibition, % at 20 µM; hit rate 0.28% among 330,000;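 active = inhibition of at least 40% at 20 µM, with no more than 30% in the related APOBEC3A deaminase screen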;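 note: plate controls were DMSO wells with A3G for no effect and wells lacking A3G enzyme for full effect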
Target sequence (Q9HC16 whole entry, looked up): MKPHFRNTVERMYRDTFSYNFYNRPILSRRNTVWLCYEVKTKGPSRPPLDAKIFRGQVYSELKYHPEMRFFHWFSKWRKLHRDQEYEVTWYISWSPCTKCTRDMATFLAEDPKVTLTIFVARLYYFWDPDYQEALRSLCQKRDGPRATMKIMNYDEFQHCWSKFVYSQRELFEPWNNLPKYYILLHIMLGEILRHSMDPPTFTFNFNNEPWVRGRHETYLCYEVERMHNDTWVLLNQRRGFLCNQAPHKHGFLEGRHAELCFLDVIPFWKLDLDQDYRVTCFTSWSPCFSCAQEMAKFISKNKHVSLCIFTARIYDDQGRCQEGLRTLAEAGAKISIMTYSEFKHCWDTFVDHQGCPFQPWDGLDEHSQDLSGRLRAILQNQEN
A3A deaminase – APOBEC3A ssDNA deaminase inhibitors, primary screen, selectivity assay for APOBEC3G inhibitor project, biochemical, FAM/TAMRA oligo cleavage fluorescence. AID 493011, 2011. hit rate 0.41% among 330,000. inhibition, % at 20 µM. recombinant A3A, FAM/TAMRA ssDNA deamination fluorescence. DNA dC->dU-editing enzyme APOBEC-3A (Homo sapiens), P31941;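 active = at least 40% inhibition at 20 µM here, with at most 30% in a related deaminase screen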;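 note: plate controls were A3A with DMSO for no effect and wells lacking A3A enzyme for full effect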
* hit, by the source's call; i = inactive; ? = inconclusive; . = no result given; + = active, no number. Unless noted, the rule behind the calls is not given here.

SMILES	MLLE-PAM2 inh	PABP polyA inh	eIF4H FP inh	PHOSPHO1 inh	A3G deaminase	A3A deaminase
O=C(O)CSc1cc(NS(=O)(=O)c2cccc([N+](=O)[O-])c2)c2ccccc2c1O	43*	i	-6	37	.	.
CCOC(=O)CSC1=C(C#N)C(c2ccc(C)cc2)C2=C(CCCC2=O)N1 (centres undefined)	-59	i	-2	92*	-6	-16
Cc1cc2cc(C(c3nnnn3Cc3ccco3)N3CCCCC3)c(=O)[nH]c2cc1C (centres undefined)	-21	+	57*	3	-2	6
CCOc1ncccc1C(=O)OCC(=O)NCCc1ccc(OC)cc1	13	i	0	-11	-5	-18
COc1ccc2cc(C(c3nnnn3CCc3ccccc3)N3CCCC(C)C3)c(=O)[nH]c2c1 (centres undefined)	0	i	-10	82*	4	0
Cc1ccc(OCc2nnc(SCc3nc4ccccc4[nH]3)n2Cc2ccco2)cc1	-112	i	-6	84*	-3	-3
CC(=O)c1ccc(NC(=O)C[n+]2ccc(N(C)C)cc2)cc1	-11	i	6	39	-3	-5
CC1CCCCC1NC(=O)c1cccc(N2C(=O)C3C4C=CC(C4)C3C2=O)c1 (centres undefined)	1	i	-12	14	-9	-5
O=C(CSc1ncnc2nc[nH]c12)c1ccc(Cl)cc1	-4	i	3	31	-12	-3
CCC12CCCN3CCc4c(n(c5ccccc45)C(O)(C(=O)OC)C1)C32 (centres undefined)	-1	+	96*	25	-6	-3
O=C(Nn1c(O)c(C=C2N=c3ccccc3=N2)sc1=S)c1ccccc1Cl	-23	i	-1	79*	-1	0
COCCCNc1nc2c(c(=O)[nH]c(=O)n2C)n1CC(O)COc1ccccc1C (centres undefined)	14	i	1	5	-7	-4
C=CCn1c(SCC(=O)c2cc(C)n(C)c2C)nnc1-c1ccncc1	-8	i	83*	-10	-11	3
COc1ccccc1CCN=C(N)NS(=O)(=O)c1ccccc1F	-5	i	-6	66*	0	2
C/C(=N\O)C(C)Oc1ccc(Cl)cc1 (centres undefined)	13	i	0	45	-7	-1
Cc1ccc(N=Nc2c(O)[nH]c3ccc(F)cc23)cc1	-79	?	?	-13	1	-5
CCCOC(=O)/C=C/c1c(C)[nH]c(=O)[nH]c1=O	11	i	7	-2	-4	1
FC(F)(F)c1ccccc1Nc1nccs1	-21	i	0	95*	6	0
O=C1CCC/C1=C/Nc1ccc2c(c1)OCO2	15	i	19	0	1	3
Cc1cc[n+](-c2[nH]c(=O)sc2/C=N/N=C(\[O-])c2ccccc2)cc1	39*	+	73	42	13	2
N#CC1=C2N=C(N)c3ccccc3N2C2=C(C(=O)CCC2)C1c1ccccc1F (centres undefined)	87	?	?	27	-3	3
CN(CCOC(=O)/C=C/c1ccco1)Cc1ccccc1	10	+	90*	14	42	72
Cc1ccc(-c2nc(NC(=O)c3cc(C(C)(C)C)nn3C)sc2C)cc1Cl	-7	i	9	1	3	3
Cc1nc(-c2c(C(=O)NNC(=O)Nc3c(C)cccc3C)noc2C)cs1	-18	i	-4	28	-8	-1
CCc1c(C(C)S(=O)(=O)c2ccccc2)[nH]c(=O)n1CC (centres undefined)	40*	i	2	-132	5	-1
SMILES	MLLE-PAM2 inh	PABP polyA inh	eIF4H FP inh	PHOSPHO1 inh	A3G deaminase	A3A deaminase
COc1cc(/C=C2\SC(=S)N(c3cccnc3)C2=O)ccc1O	-36	i	71*	-44	3	7
Cn1c(=O)n(C)c2cc([N+](=O)[O-])c(N3CCN(C(=O)c4cccc(Cl)c4)CC3)cc21	12	+	+	-16	-3	-2
N#Cc1c2n(c(=S)n(-c3ccccc3)c1=O)CCCCC2	14	i	5	64*	-6	-4
COc1ccc(CCNC(=O)C2CCN(C(=O)c3ccc(Br)cc3)CC2)cc1OC	-8	i	10	19	0	-1
Cc1ccnc(NC(=O)Cc2ccc([N+](=O)[O-])cc2)c1	-4	i	-4	19	-4	-2
CCCn1c(CCC(=O)O)ccc1-c1ccc(OC)cc1	-25	+	53*	-36	-8	-4
CCOc1ccc(S(=O)(=O)N2CCCC(C(=O)N3CCN(c4ccccc4)CC3)C2)cc1 (centres undefined)	-7	i	-3	12	-4	0
O=CN/C=C/c1cc(O)ccc1O	33	+	94*	33	61	39
CCn1c(COc2ccc(C)cc2)nnc1SCC(=O)C(C)(C)C	-99	i	-6	44	-4	-1
CCOC(=O)c1cc(C(=O)c2ccccc2O)cn2c(=O)c3c(C)c(C)sc3nc12	.	i	73*	56	25	2
Nc1nc2c(s1)CCc1c-2cnn1-c1ccccc1	-22	i	0	106*	54*	-3
C=CCc1c(C)[nH]c(=S)c(C#N)c1C	19	i	-1	83*	34	2
COC(=O)[C@@H](NC(=O)Nc1cccc(OC)c1)C(C)C	4	i	-5	60*	-3	1
COc1ccc(CCCC(=O)N/N=C/c2ccc(C)cc2)cc1	-8	i	6	-16	-7	-6
O=C(/C=C/c1cn(CC(O)CN2CCOCC2)c2ccccc12)c1cccs1 (centres undefined)	.	+	98	16	-8	2
CSc1nc(=S)c2[nH]c(=S)[nH]c2[nH]1	35	+	92*	53	.	.
C/C(N)=C(/C#N)C(=O)CSc1nnc(Nc2c(C)cccc2C)s1	-41	i	6	67*	8	17
Cc1cccc(C)c1NC(=S)Nc1ccc(F)cc1	44*	i	-3	-4	-6	-4
O=C(O)C[C@@H]1C(=O)O[C@@H]2C(COC(=O)c3cc(O)c(O)c(O)c3)O[C@@H](OC(=O)c3cc(O)c(O)c(O)c3)[C@@H](OC(=O)c3cc(O)c(O)c4c3[C@H]1[C@H](O)C(=O)O4)[C@H]2OC(=O)c1cc(O)c(O)c(O)c1 (some centres undefined)	.	+	87*	0	.	.
C/C(=N/Nc1ccc(C(=O)O)cc1)c1ccc2c(c1)Nc1ccccc1S2	0	.	.	.	.	.
S=c1[nH]c(-c2ccccc2)cn1/N=C/c1ccccc1Br	26	i	-7	-111	-3	-7
COc1ccc(/C(C)=N\NC(=O)C(c2ccncc2)N2CCOCC2)cc1 (centres undefined)	-13	i	4	27	-5	-3
COc1cc(NC(=O)c2noc(C)c2[N+](=O)[O-])c(OC)cc1Cl	5	i	-9	64*	-3	-3
